Laboratory results from PubChem BioAssay (NCI).
This is part of a sample that, as a whole, favours compounds with a hit. Of some 83,000 tested, about 20% had one in any assay.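 48-hour exposure, single concentration, 96-well plates; percent growth endpoint where 0 means no net growth. Active: below 10.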 Unmarked numbers belong to inactive results. Calls of active or inactive are those of the source.

Test system: UACC-257 melanoma
Experiment: NCI-60 one-dose screen, 48 h (100 = growth as untreated, 0 = no growth, -100 = all killed)
Details: 10 µM unless noted

| Compound | growth |
| --- | --- |
| O=C(O)COc1ccc([N+](=O)[O-])cc1Cl | 91.6% |
| COC(=O)C(C(=O)OC)C(Br)C(Br)C(Br)c1ccccc1 (centres undefined) | 82.7% |
| C=CCNCCC#N | 111% |
| O=C1C=C(OCC=C(C(F)(F)F)C(F)(F)F)c2ccccc2C1=O | 45.8% |
| N#CCc1ncc(-c2ccc(C(F)(F)F)cc2)c(NC2CCCCCC2)n1 | 23.3% [100 µM] |
| C[C@]12CC[C@H]3[C@@H](CC[C@H]4C[C@@H](O)CC[C@@]43C)[C@@H]1CC(=O)C2 | 104% |
| [N-]=[N+]=Nc1ncc(-c2ccc(C(F)(F)F)cc2)c(NC2CCCCCC2)n1 | 27.6% [100 µM] |
| NC(CSC(c1ccccc1)(c1ccccc1)c1ccccc1)C(=O)NCC(=O)O (centres undefined) | 54.9% |
| COc1cc(-c2nc(/C=C3/C(=O)Nc4ccccc43)c3ccccn23)cc(OC)c1OC | 70.8% |
| COc1cc2cn3c4ccc(O)cc4[nH]c(=O)c3c2cc1OC | -10.1% (active) |
| CCCCCCCCCCCCCCCCNC(=O)Nc1ccc(C)c(NC(=O)NCCCCCCCCCCCCCCCC)c1 | 105% |
| O=C(c1ccccc1)c1ccccc1-c1ccccc1 | 55.4% |
| O=C(/C=C/c1ccc(Cl)cc1)c1ccc(Cl)cc1 | 103% |
| CC(=O)O.[In] | 94.3% |
| COC(=O)[C@H](Cc1cn(C)cn1)NC(=O)[C@H](CC(=O)OCc1ccccc1)NC(=O)Nc1cc(C(F)(F)F)cc(C(F)(F)F)c1 | -94.9% [100 µM] (active) |
| COc1cc([C@@H]2c3cc4c(cc3[C@H](O)[C@H]3COC[C@@H]23)OCO4)cc(OC)c1OC | 75.8% |

| Compound | growth |
| --- | --- |
| COc1ccc(/C=C2\CCCC3=C2N=C2SC=NN2C3c2ccc(OC)c(OC)c2)cc1OC (centres undefined) | 54.6% |
| CC(=O)CC(=O)OC/C=C(/C)CCC=C(C)C | 106% |
| CC(=O)Nc1ccc(S(=O)(=O)Cl)cc1 | 131% |
| CC(CCN1CCN(CCC(C)CC(C)(C)C)C1CC(C)CC(C)(C)C)CC(C)(C)C (centres undefined) | 107% |
| C=C(C)C(C(=O)OCC)(C(=O)OCC)C(C)C | 107% |
| CSCc1ncc(-c2ccc(C(F)(F)F)cc2)c(NC2CCCCCC2)n1 | 74.1% [25 µM] |
| CCn1cnc(C[C@H](NC(=O)[C@@H](NC(=O)Nc2cc(C(F)(F)F)cc(C(F)(F)F)c2)C(C)C)C(=O)OC)c1 | -95.1% [100 µM] (active) |
| O=Nc1ccc(O)c2ccccc12 | -68.5% (active) |
| CC#Cc1nc(Nc2cc(C)[nH]n2)c2ccccc2n1 | -19.9% [100 µM] (active) |
| CC(Br)c1nc2ccccc2cc1C(N)=O (centres undefined) | 119% |
| COC(=O)[C@H](Cc1cn(C)cn1)NC(=O)[C@@H](NC(=O)Nc1cc(C(F)(F)F)cc(C(F)(F)F)c1)C(C)(C)C | -74.2% [100 µM] (active) |
| CCCCCCCCCCCCCCCCCCOP(=O)(O)O | 113% |
| CCC(C)CC(N)O (centres undefined) | 102% |
| CN(C)CCOC(=O)C(C)(C)C | 92.5% |
| CNc1ccc(Nc2ccc(S(=O)(=O)O)cc2)c2c1C(=O)c1ccccc1C2=O | 107% |
| Cn1c2ccccc2c2ccccc21 | 94.8% |

Test system: M14 melanoma
Experiment: as above
Details: 10 µM unless noted

| Compound | growth |
| --- | --- |
| O=C(O)COc1ccc([N+](=O)[O-])cc1Cl | 107% |
| C=C[C@]1(C)C=C2C(=O)[C@@]3(O)OC[C@@]4(CCCC(C)(C)C43O)C2(O)C(O)C1 (some centres undefined) | 9.03% (active) |
| COC(=O)C(C(=O)OC)C(Br)C(Br)C(Br)c1ccccc1 (centres undefined) | 104% |
| C=CCNCCC#N | 101% |
| O=C1C=C(OCC=C(C(F)(F)F)C(F)(F)F)c2ccccc2C1=O | 26% |
| N#CCc1ncc(-c2ccc(C(F)(F)F)cc2)c(NC2CCCCCC2)n1 | 19% [100 µM] |
| C[C@]12CC[C@H]3[C@@H](CC[C@H]4C[C@@H](O)CC[C@@]43C)[C@@H]1CC(=O)C2 | 108% |
| COC(=O)c1cc(=O)nc(N/N=C/c2ccccc2O)s1 | 95.2% |
| [N-]=[N+]=Nc1ncc(-c2ccc(C(F)(F)F)cc2)c(NC2CCCCCC2)n1 | 34.7% [100 µM] |
| NC(CSC(c1ccccc1)(c1ccccc1)c1ccccc1)C(=O)NCC(=O)O (centres undefined) | 44.6% |
| COc1cc(-c2nc(/C=C3/C(=O)Nc4ccccc43)c3ccccn23)cc(OC)c1OC | 77.6% |
| COc1cc2cn3c4ccc(O)cc4[nH]c(=O)c3c2cc1OC | 3.61% (active) |
| CCCCCCCCCCCCCCCCNC(=O)Nc1ccc(C)c(NC(=O)NCCCCCCCCCCCCCCCC)c1 | 108% |
| O=C(c1ccccc1)c1ccccc1-c1ccccc1 | 0.878% (active) |
| CN1NC(c2ccccc2)NN(C)C1=O | 108% |
| COc1cc2c(c3c1c(=O)c1cccc(F)c1n3C)C=CC(C)(C)O2 | 101% |
| NCCCOc1cc2ccccc2cc1C(=O)Nc1ccc(Cl)cc1OC(=O)c1cc2ccccc2cc1OCCCN | -86.7% (active) |
| O=C(/C=C/c1ccc(Cl)cc1)c1ccc(Cl)cc1 | 100% |
| CC(=O)O.[In] | 105% |

| Compound | growth |
| --- | --- |
| COc1cc([C@@H]2c3cc4c(cc3[C@H](O)[C@H]3COC[C@@H]23)OCO4)cc(OC)c1OC | 42.4% |
| CC(=O)CC(=O)OC/C=C(/C)CCC=C(C)C | 101% |
| CC(=O)Nc1ccc(S(=O)(=O)Cl)cc1 | 118% |
| CC(CCN1CCN(CCC(C)CC(C)(C)C)C1CC(C)CC(C)(C)C)CC(C)(C)C (centres undefined) | 100% |
| C=C(C)C(C(=O)OCC)(C(=O)OCC)C(C)C | 110% |
| CSCc1ncc(-c2ccc(C(F)(F)F)cc2)c(NC2CCCCCC2)n1 | 67.4% [25 µM] |
| CCn1cnc(C[C@H](NC(=O)[C@@H](NC(=O)Nc2cc(C(F)(F)F)cc(C(F)(F)F)c2)C(C)C)C(=O)OC)c1 | -93.8% [100 µM] (active) |
| O=Nc1ccc(O)c2ccccc12 | -10.8% (active) |
| COC(=O)c1c[n+]([O-])ccc1OC | 104% |
| CC#Cc1nc(Nc2cc(C)[nH]n2)c2ccccc2n1 | -27.3% [100 µM] (active) |
| COC(=O)[C@H](Cc1cn(C)cn1)NC(=O)[C@@H](NC(=O)Nc1cc(C(F)(F)F)cc(C(F)(F)F)c1)C(C)(C)C | -85.2% [100 µM] (active) |
| CCCCCCC(C(=O)OCC)(C(=O)OCC)C1CCCCCC1 | 106% |
| CCCCCCCCCCCCCCCCCCOP(=O)(O)O | 99.4% |
| CCC(C)CC(N)O (centres undefined) | 103% |
| CN(C)CCOC(=O)C(C)(C)C | 98.3% |
| CNc1ccc(Nc2ccc(S(=O)(=O)O)cc2)c2c1C(=O)c1ccccc1C2=O | 112% |
| Cn1c2ccccc2c2ccccc21 | 99.3% |
| NCCCOc1cc(Cl)ccc1NC(=O)c1cc2ccccc2cc1OCCCN | -88.5% (active) |
